We go through 16 molecules from PubChem BioAssay (NCI).

The panel holds about 83,000 compounds, 20% with a hit somewhere; the sample as a whole holds those more often.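 48-hour exposure, single concentration, 96-well plates; percent growth endpoint where 0 means no net growth. Active: below 10.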 The source made the active and inactive calls.

Experiment in all cases: NCI-60 one-dose screen, 48 h (100 = growth as untreated, 0 = no growth, -100 = all killed)
Common to all, as to details: 10 µM unless noted

Test [1] relates to SK-MEL-2 melanoma.
Test [2] deals with EKVX NSCLC.
Test [3] concerns SN12C renal.
Test [4] has as its system UO-31 renal.
Test [5] concerns TK-10 renal.
In test [6] the test system is ACHN renal.
The test system of test [7] is CAKI-1 renal.
Test [8] relates to A498 renal.
Test [9] relates to CCRF-CEM leukemia.
In test [10] the test system is MOLT-4 leukemia.

As to `CCS(=O)(=O)N1CCCC(C(=O)Nc2nc3ccc(NC(=O)c4ccc(F)c(OC)c4F)cc3s2)C1` (stereo not given), the growth in test [1] was 61.1% (inactive); in test [2] it was 46.8% (inactive); in [3] it was 83.7% (inactive); in [4], 54.5% (inactive); in test [5], 83.8% (inactive); in test [6] it was 63.5% (inactive). Moreover, the growth in test [7] is 57.6% (inactive); in test [8], 87.9% (inactive); in [9], 29.5% (inactive); in test [10], 9.19% (active).
`COc1ccc(NC(=O)c2sc3nc(C(C)C)ccc3c2N)cc1`: the growth in [1] was 97.5% (inactive); in [2], 43.2% (inactive); in test [3] it was 74.1% (inactive); in [4] it was 72.5% (inactive); in [5], 93.1% (inactive); in test [6], 81.2% (inactive). Besides, the growth in test [7] was 80.7% (inactive); in test [8], 84.4% (inactive); in test [9] it was 54.6% (inactive); in [10], 67.5% (inactive).
As to `COc1cc2c(c(OC)c1OC)C(=O)CC(c1cccc(NC(=O)c3cccc([N+](=O)[O-])c3)c1)O2` (stereo not given), the growth in test [1] is -10.4% (active); in test [2], 60.6% (inactive); in test [3] it was 29.2% (inactive); in test [4] it was 16.1% (inactive); in [5], 71.7% (inactive); in [6] it was 30.1% (inactive). Moreover, the growth in [7] is 22.1% (inactive); in [8] it was 91.2% (inactive); in test [9], 11.5% (inactive); in test [10], 13.9% (inactive).
Take `Cc1ccc(NCC(=O)Cn2cc(COc3ccc(C=Nc4cnc5ccccc5c4)cc3)nn2)cc1`: the growth in [1] is 136% (inactive); in test [2] it was 106% (inactive); in test [3], 99.9% (inactive); in test [4] it was 90.1% (inactive); in test [5] it was 109% (inactive); in test [6] it was 107% (inactive). Further, the growth is 97% (inactive) in test [7], 124% (inactive) in [8], 102% (inactive) in test [9] and 108% (inactive) in test [10].
Turning to `O=C1NC(=O)/C(=C/c2ccccc2OCc2cc3ccccc3nc2Cl)S1`, the growth in test [1] is 88.6% (inactive); in [2], 88% (inactive); in [3] it was 81.4% (inactive); in test [4] it was 71.9% (inactive); in test [5] it was 97.7% (inactive); in test [6], 86.2% (inactive). In addition, the growth is 82.3% (inactive) in test [7], 122% (inactive) in [8], 53.9% (inactive) in test [9] and 85.3% (inactive) in test [10].
Consider `CC(=O)Nc1ccc(-c2cn(-c3cccc(C(=O)Nc4ccc(N5CCN(C)CC5)cc4)c3)nn2)cn1`, for which the growth is 92.5% (inactive) in test [1]; 80.9% (inactive) in test [2]; 80.1% (inactive) in [3]; 100% (inactive) in test [4]; 86.5% (inactive) in [5]; 88.1% (inactive) in [6]. Further, the growth was 98.2% (inactive) in [7], 160% (inactive) in [8], 40% (inactive) in test [9] and 59.8% (inactive) in [10].
Turning to `COc1ccc2c(c1)c(-c1cc3nc(-c4cn(C)c5ncccc45)cc(N)n3n1)cn2C`, the growth in test [1] is -71.9% (active); in test [2] it was -22.8% (active); in [3], -60.2% (active); in test [4] it was -62.1% (active); in test [5], -27.8% (active); in test [6] it was -100% (active). Further, the growth in test [7] is -35.9% (active); in test [8], 16.6% (inactive); in [9], -22% (active); in [10] it was -42.5% (active).
Regarding `Cn1cc(-c2cc(N)n3nc(-c4cn(C)c5ncccc45)cc3n2)c2cccnc21`, the growth was 95.8% (inactive) in test [1]; 95% (inactive) in test [2]; 90% (inactive) in test [3]; 89.2% (inactive) in [4]; 86% (inactive) in [5]; 109% (inactive) in test [6]. In addition, the growth in test [7] is 86.5% (inactive); in test [8], 87.2% (inactive); in test [9] it was 85.2% (inactive); in test [10], 53.5% (inactive).
`CCOC(=O)/C=C/c1cccc2c1C(=O)NC(C)(c1cc3cc(Br)ccc3oc1=O)N2` (stereo not given): the growth in test [1] is 5.72% (active); in test [2], 43.8% (inactive); in [3] it was 53.3% (inactive); in test [4] it was 19.8% (inactive); in test [5], 58.4% (inactive); in test [6], 28.1% (inactive). The growth in [7] was 20.2% (inactive); in [8], 59.8% (inactive); in test [9], 36.8% (inactive); in test [10], 30.4% (inactive).
For the molecule `C=C1CC[C@@H]2[C@]3(C)COC(c4cn[nH]c4-c4ccc(C)cc4)O[C@@H]3CC[C@@]2(C)[C@@H]1C/C=C1/C(=O)OCC1O` (stereo not given in full), the growth is 51.4% (inactive) in [1]; 12.9% (inactive) in test [2]; 7.06% (active) in test [3]; 4.54% (active) in [4]; 49% (inactive) in [5]; -53.5% (active) in test [6]. For the same molecule, the growth was 50.3% (inactive) in [7], 133% (inactive) in [8], -17.8% (active) in test [9] and 13.9% (inactive) in [10].
Take `O=C(O)c1cccc(-c2ccc(/C=N/NC(=O)c3[nH]c4ccc(Br)cc4c3-c3ccccc3)s2)c1`: the growth is 26.3% (inactive) in test [1]; 35.2% (inactive) in test [2]; 57.5% (inactive) in [3]; 47.9% (inactive) in test [4]; 86.8% (inactive) in [5]; 44.1% (inactive) in test [6]. In addition, the growth in [7] is 74.7% (inactive); in test [8], 100% (inactive); in test [9], 31% (inactive); in test [10], 45.3% (inactive).
`Cc1cccc(NC(=O)CN2CCN(c3ncnc4c3cnn4-c3ccccc3)CC2)c1`: the growth in [1] was 80.2% (inactive); in test [2], 85.9% (inactive); in [3], 83.4% (inactive); in [4], 54.9% (inactive); in test [5], 130% (inactive); in test [6], 79.9% (inactive). The growth in [7] was 82.9% (inactive); in [8] it was 98% (inactive); in test [9], 76.7% (inactive); in [10], 75% (inactive).
In the case of `CC(=O)Nc1cccc(-c2nc3cc(-c4ccc(O)cc4)ccc3n2C)c1`, the growth in test [1] was 52.6% (inactive); in test [2], 35.1% (inactive); in [3] it was 43.8% (inactive); in [4], 38.4% (inactive); in test [5], 59% (inactive); in [6], 16% (inactive). The growth was 38.5% (inactive) in [7], 86.8% (inactive) in [8], 28.3% (inactive) in test [9] and 9.2% (active) in [10].
As to `CC1=C(C(=O)c2ccccc2)C(c2cccc3ccccc23)n2c(nc3ccccc32)N1` (stereo not given), the growth is 106% (inactive) in test [1]; 58.4% (inactive) in test [2]; 75.3% (inactive) in test [3]; 81.8% (inactive) in test [4]; 83.8% (inactive) in test [5]; 88.5% (inactive) in test [6]. For the same molecule, the growth in test [7] was 55.7% (inactive); in test [8], 153% (inactive); in test [9] it was 55.9% (inactive); in test [10] it was 52.3% (inactive).
In the case of `C=C1CCC2C3(C)COC(c4ccc(F)cc4)OC3CCC2(C)C1CC(O)C1=CCOC1=O` (stereo not given), the growth was 19.9% (inactive) in test [1]; 62.6% (inactive) in test [2]; 32.1% (inactive) in test [3]; 43.2% (inactive) in [4]; 96.6% (inactive) in [5]; 30.2% (inactive) in test [6]. In addition, the growth in [7] was 53.3% (inactive); in test [8], 118% (inactive); in test [9], 21.4% (inactive); in test [10], 22.5% (inactive).
Consider `COc1c(F)ccc(C(=O)Nc2ccc3nc(NC(=O)C4CCCN(S(=O)(=O)c5ccc(Cl)cc5)C4)sc3c2)c1F` (stereo not given), for which the growth in test [1] was 88% (inactive); in test [2], 85.1% (inactive); in [3], 82% (inactive); in test [4], 62.9% (inactive); in test [5], 103% (inactive); in [6], 86.7% (inactive). The growth in test [7] was 68.9% (inactive); in test [8], 96.4% (inactive); in test [9], 85.5% (inactive); in test [10], 38.8% (inactive).
